This is a sample that favours compounds with a hit; in the whole collection about 9.2% have one here.
ELG1 genotoxic: genotoxicity induction in ELG1-luciferase HEK293T cells | HEK293T ELG1-luciferase reporter, luminescence, 16 h | Potency, µM (titrated, usually from 46 µM), without a hit: at the highest dose activity change, positive = activation, most hits filed as activators | 330,000 tested, 1.3% active; also: % of control where 0% means no effect; nearly all actives have a fitted effect of over 60% in size
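After overnight (16 hr) compound treatment at 37 °C, ELG1-luciferase HEK293T cells were lysed with ONE-Glo; luminescence quantified 30 min later at room temperature.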
NPC1 promoter act: activators of NPC1 promoter; Potency, µM (series often up to 9.22 µM), for the others: at the top dose activation, most hits filed as activators; 320,000 tested, 2.4% active; Huh7 NPC1 promoter luciferase reporter, 24 h; also: % of control where 0% means no effect; nearly all actives have a fitted effect of over 60% in size
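Quantitative HTS used a cell-based reporter: Huh7 cells stably bearing the NPC1 promoter upstream of luciferase were treated with compounds for 24 h, and promoter activation was read as luminescence.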
FLuc modulator: counter-screen for miR-21 project: firefly luciferase inhibitors or activators | P08659 | purified FLuc, Km substrates, luminescence inhibition | 360,000 tested, 6.9% active | AID 588342 | Potency, µM (highest dose often 57.5 µM), without a hit: top-dose activity change, negative = inhibition, hits mostly inhibitors;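 also: plate controls were vehicle for no effect and reference inhibitor for full effect; nearly all actives have a fitted effect of over 55% in size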
Target sequence (P08659 whole entry, looked up): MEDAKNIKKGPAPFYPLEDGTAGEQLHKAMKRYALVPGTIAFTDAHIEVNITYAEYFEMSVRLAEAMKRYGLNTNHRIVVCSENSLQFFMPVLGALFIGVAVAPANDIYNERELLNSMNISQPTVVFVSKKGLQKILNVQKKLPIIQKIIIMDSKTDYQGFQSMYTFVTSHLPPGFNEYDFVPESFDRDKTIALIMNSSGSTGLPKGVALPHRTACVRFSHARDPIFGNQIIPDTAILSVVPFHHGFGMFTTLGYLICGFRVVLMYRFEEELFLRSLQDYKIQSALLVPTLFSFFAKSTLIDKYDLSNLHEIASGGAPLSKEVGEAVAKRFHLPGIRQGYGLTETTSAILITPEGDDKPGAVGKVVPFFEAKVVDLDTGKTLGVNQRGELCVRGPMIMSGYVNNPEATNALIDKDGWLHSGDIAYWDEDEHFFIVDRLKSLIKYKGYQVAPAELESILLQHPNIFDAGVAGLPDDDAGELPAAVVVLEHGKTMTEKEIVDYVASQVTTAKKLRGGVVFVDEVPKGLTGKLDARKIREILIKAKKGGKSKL
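Purified P. pyralis luciferase (10nM final) with 10uM D-luciferin and 10uM ATP (Km levels) in 50mM Tris acetate pH 7.5, 10mM Mg acetate, 0.01% Tween-20, 0.05% BSA; qHTS 6-point titration, ~60 µM downward; luminescence read.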
ELG1 repair inh: blocks ELG1-dependent DNA repair in HEK293T cells. HEK293T ELG1-luciferase reporter, luminescence, 16 h; DNA damage induced by 5-fluorouridine. Potency, µM (highest dose often 46.1 µM), for inactives: at the highest dose activity change, negative = inhibition, hits mostly inhibitors. 330,000 tested, 2.3% active. AID 504467; also: % is scaled to controls: 0 for no effect and ±100 for the full control effect; nearly all actives have a fitted effect of over 55% in size
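In this reporter screen, reduction of luminescence relative to DMSO vehicle indicated activity. Compounds and 5-fluorouridine were added together to 2,000 cells per well, incubated for 16 hr at 37 °C, then developed with ONE-Glo.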
Rab9 promoter act: activates the Rab9 promoter. Huh7 Rab9 promoter-luciferase reporter, luminescence, 24 h. Potency, µM (doses to about 9.22 µM), inactives show at the highest dose activation, negative = inhibition, most hits filed as activators. 320,000 tested, 2.8% active. AID 485297; also: % of control where 0% means no effect; nearly all actives have a fitted effect of over 60% in size
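Quantitative HTS format; Huh7 Rab9-luciferase reporter cells (1500/well) receive compound 2 h post-plating, incubate 24 h at 37 °C, then get luciferase reagent for 10 min before luminescence reading.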
SMN2 splice enh: increases expression of the SMN2 splice variant. AID 1458. 210,000 tested, 2.8% active. Potency, µM (top dose mostly 46.1 µM), for the others: at the top dose activity change, positive = activation, most hits filed as activators. HEK293 SMN2-luciferase splicing reporter, luminescence, 30-36 h; also: % of control where 0% means no effect; nearly all actives have a fitted effect of over 55% in size
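HEK293 cells carry an SMN2 minigene-luciferase reporter in which exon 7 inclusion puts luciferase in frame. Cells were seeded at 2000 cells/well, attached for 10-12 hours, then exposed to compounds for 30-36 hours at 37C before ONE-Glo luminescence.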
An asterisk follows results filed as active; ? = inconclusive; · = no result shown; [ ] = another dose, or the depositor's remark. Calls follow the shape of the dose curve; as a rule, active = well fitted curve in the direction sought with a large enough effect; inconclusive = small, poorly fitted or top-dose-only effect, or another doubt; inactive = no such curve, though single readings can be large; an effect the other way counts as inactive or inconclusive. Potency is read from the fitted curve at half-maximal effect.

SMILES	ELG1 genotoxic	NPC1 promoter act	FLuc modulator	ELG1 repair inh	Rab9 promoter act	SMN2 splice enh
CN(C)N1C(N)=C(C#N)C(c2ccc(Br)cc2)C2=C1CC(C)(C)CC2=O (stereo not given)	1%	-3%	0%	24%	-3%	·
CNc1nc(-c2ccc3c(c2)CCN3C(=O)c2cccc(F)c2)cs1	0%	?	4.8µM*	?	2µM*	·
COc1cccc(-c2c(-c3cc(OC)cc(OC)c3)n(C)c3ccc(-c4cccc5[nH]ccc45)cc23)c1	-1%	2%	0%	10%	-7%	·
Cc1nn2c(COc3ccc(NC(=O)c4ccccc4Cl)cc3)nnc2c2ccccc12	-5%	-3%	6µM*	?	2%	19%
COc1cc(OC)c(NC(=O)Nc2ccc3c(c2)N(C)C(=O)c2ccccc2S3)cc1Cl	·	·	-12%	·	·	·
O=C(O)c1cc(OCc2ccccc2)cc(OCc2ccccc2)c1	-6%	-1%	1%	-5%	-8%	·
C/C(=N\NC(=O)C(=O)Nc1cc(C)ccc1C)c1ccncc1	0%	0%	3%	0%	-5%	·
Cc1ccc(CN(Cc2ccco2)S(=O)(=O)c2ccc(S(=O)(=O)NCC3CCCO3)cc2)cc1 (stereo not given)	-3%	0%	2%	8%	-1%	?
O=C(Nc1ncccn1)c1cccc(F)c1	-1%	-2%	7%	20%	18%	·
COCCCNC(=O)CN1C(=O)c2c(c3ccccc3n2C)C1c1ccc(OC)cc1 (stereo not given)	·	·	3%	·	·	·
Cc1ccc(NS(=O)(=O)c2cc(C(=O)Nc3cccc([N+](=O)[O-])c3)ccc2C)cc1	-7%	-5%	6%	?	-3%	·
COc1cc(-c2nc(-c3cccnc3)no2)cc(OC)c1OC	-2%	1%	-7%	23µM*	-4%	-6%
Cn1cccc1C(=O)OCc1csc(-c2ccccc2)n1	?	2.5µM*	0.67µM*	?	1.1µM*	11µM*
Cc1ccccc1SCC(=O)N/N=C/c1ccc(F)cc1	-5%	-7%	-3%	-8%	-5%	·
O=c1[nH]c(Cc2ccccc2)nc2c1oc1ccccc12	2%	1%	-6%	1%	14%	3%
Cc1coc(=N)n1CC(=O)c1ccc(Cl)cc1	2%	1%	-3%	13%	-3%	·
O=C(Nc1ccc(S(=O)(=O)NCc2ccccc2)cc1)Nc1ccc2c(c1)OCO2	?	30%	21µM*	3%	27%	?
CN(C)S(=O)(=O)c1cccc(N=C2SCCN2Cc2ccccc2)c1	-9%	-3%	-10%	18µM*	-8%	·
Clc1ccc(-n2nnc(-c3cccnc3Cl)n2)cc1Cl	10µM*	1µM*	1.3µM*	?	1.1µM*	·
CN(C)c1ccc(NC(=O)CN2CCc3ccccc3C2)cc1	?	29%	24µM*	?	?	·
Clc1ccc(C2=NNC(=NCc3ccc4c(c3)OCO4)SC2)cc1	-7%	15%	19µM*	?	15%	·
COc1ccc(C2=NN3C(C2)c2ccccc2OC3c2cccs2)cc1 (stereo not given)	?	15%	?	?	23%	·
COc1ccc(-n2c(C)cc(/C=C3\C(=O)NN(c4ccccc4)C3=O)c2C)cc1	?	?	2.7µM*	?	27%	?
COc1ccc(N2CCN(C(=O)CS(=O)(=O)c3cccc4nsnc34)CC2)cc1	·	·	-5%	·	·	·
CCN1C(=O)/C(=C/c2cnn(CC)c2C)SC1=S	?	1%	?	?	1%	-4%
SMILES	ELG1 genotoxic	NPC1 promoter act	FLuc modulator	ELG1 repair inh	Rab9 promoter act	SMN2 splice enh
CS(=O)(=O)c1ccc(C(=O)Nc2cccc(-c3nc4ccccc4[nH]3)c2)cc1	-4%	-8%	24µM*	-18%	1%	·
CCN(CC)S(=O)(=O)c1cccc(N=NC2=C(O)CCCC2=O)c1	1%	7%	-3%	8%	7%	-15%
Clc1cccc(C2Nc3cccc4cccc(c34)N2)c1	-2%	13%	?	-5%	8%	·
Cc1noc(C)c1COC(=O)c1cc(C)n(-c2ccccc2)c1C	?	28%	15µM*	?	?	-10%
Cc1cc(NC(=O)Nc2csc3c2CCCC3)ccc1Br	·	·	?	·	·	-1%
COc1ccccc1CCc1nnc(CCC(=O)N(C)Cc2ccncc2C)o1	-1%	-1%	2%	-1%	2%	·
O=C(Nc1ccc(N2CCOCC2)cc1)c1cc(-c2ccncc2)nc2ccccc12	-8%	-4%	-10%	?	-3%	·
CCOc1ccc(-c2ccc(SC)nn2)cc1	?	0.63µM*	0.48µM*	?	0.32µM*	0.79µM*
Cc1noc(-c2ccc(N3CCC(C)CC3)c([N+](=O)[O-])c2)n1	·	·	8.5µM*	·	·	·
Cc1ccc(C(=O)Nc2ccc(C(=O)/C=C/c3cccs3)cc2)cc1	-3%	?	12µM*	?	?	-8%
CC1CCCC(C)N1C(=O)COC(=O)c1cccnc1Cl (stereo not given)	1%	·	·	?	·	·
COc1ccc(C(=O)Nc2nnc(CCc3ccccc3)s2)c(OC)c1	7%	-3%	?	-10%	3%	·
CC(=O)Nc1ccc(NC(=O)c2nc(S(=O)(=O)Cc3cccc(C)c3)ncc2Cl)cc1	3%	-46%	1%	?	-41%	·
CC(=O)Nc1cccc(C(=O)OCc2csc(CC(=O)Nc3ccccc3C)n2)c1	1%	0%	-11%	-19%	11%	·
O=C(/C=C/c1ccc2c(c1)OCO2)Nc1cccnc1	3.7µM*	2.2µM*	2.4µM*	?	1.3µM*	13µM*
COc1cccc(OC)c1C(=O)NNC(=O)c1cccc(COc2ccc3c(c2)CCC3)c1	0.37µM*	0.45µM*	4.8µM*	?	0.56µM*	1.4µM*
Cc1ccc(/C=C(\C#N)c2nc3ccccc3[nH]2)s1	?	0.79µM*	4.8µM*	?	0.35µM*	?
COc1ccc(-c2csc(NC(=O)CSCc3c(C)noc3C)n2)cc1OC	-13%	0%	-8%	12µM*	12%	·
COc1ccc(C2=NN(C3=NN=C(N)Cc4ncnn43)C(O)(C(F)(F)F)C2)cc1 (stereo not given)	0%	-4%	-7%	4%	-9%	·
Cc1cc(=O)oc2cc(OCC(=O)NC3CC(C)(C)NC(C)(C)C3)c(Cl)cc12	1%[9.26 µM]	-1%	-1%	-2%	0%	·
Cc1ccc2c(Cl)c(C(=O)Nc3cccnc3)sc2c1	0%	2.8µM*	1.9µM*	8.2µM*	4µM*	?
COc1c(O)ccc(/C=C(\C#N)c2nc3ccccc3[nH]2)c1[N+](=O)[O-]	1%	6%	27µM*	17%	12%	18%

Assay outcomes (PubChem BioAssay)
